Assay [1] in a line: binders of probe aFSTL3 on microarray, primary screen, stem cell growth factor project, biochemical, small-molecule microarray, fluorescence 635/667 (AID 1064).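 Also: measures binding of the biotinylated anti-FSTL3 antibody to printed compounds.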 The conditions noted are these: higher = more signal.
The nature of assay [2]: binders from COS7 lysate, DM2A8 probe, primary screen, torsin A project, cell lysate, small-molecule microarray, fluorescence 635/667 (AID 1065). The conditions noted are these: higher = more signal, COS7 lysate expressing mutant human TOR1A.
A short description of assay [3]: binders of probe aFGF2 on microarray, primary screen, stem cell growth factor project, biochemical, small-molecule microarray, fluorescence 635/667 (AID 1067).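 Also: measures binding of biotinylated aFGF2 protein to printed compounds on slides; z-score merges feature fluorescence and signal-to-noise across triplicate slides.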 The conditions noted are these: higher = more signal.
A short description of assay [4]: binders of probe aFGF10 on microarray, primary screen, stem cell growth factor project, biochemical, small-molecule microarray, fluorescence 635/667 (AID 1071).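 Also: score merges 667 nm spot intensity and signal to noise from triplicate slides.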 The conditions noted are these: higher = more signal.
Assay [5] addresses Neurogenic locus notch homolog protein 2 (Homo sapiens) (UniProt Q04721). The assay can be described thus: Notch2 binders on small-molecule microarrays, primary screen, biochemical, small-molecule microarray, 635 nm fluorescence, stem cell growth factors (AID 1073). As to conditions: Notch2 binding, higher = more signal.
In assay [6] the target is Pro-neuregulin-1, membrane-bound isoform (Homo sapiens) (UniProt Q02297). The experiment in a line: NRG1 binders on small-molecule microarrays, primary screen, psychiatric disease protein project, biochemical, small-molecule microarray, fluorescence 635/667 (AID 1075).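 Also: score combines 667 nm spot fluorescence with signal to noise.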 As to conditions: NRG1 binding, 635 nm fluorescence, higher = more signal.
Assay [7] concerns Neuregulin-1 EGF-like domain. The experiment in a line: binders of neuregulin-1 EGF-like domain, primary screen, biochemical, small-molecule microarray, 635 nm fluorescence (AID 1081).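 Also: binding of the protein to compounds printed on small-molecule microarray slides.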 The conditions noted are these: small-molecule microarray binding, higher = more signal.
Assay [8] is described as follows: FRG1 promoter luciferase signal modulators, primary screen, FRG1 inhibition for FSHD, cell-based, C2C12 myotubes, firefly/Renilla luciferase, luminescence (AID 1084). As to conditions: higher = more signal, called active from +8 up or from −8 down.
Assay [9] can be described thus: binders of probe aFST on microarray, primary screen, stem cell growth factor project, biochemical, small-molecule microarray, fluorescence 635/667 (AID 1086).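 Also: score merges 667 nm fluorescence with signal-to-noise of each printed compound spot.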 As to conditions: higher = more signal.
A short description of assay [10]: binders of probe aHhip on microarray, primary screen, stem cell growth factor project, biochemical, small-molecule microarray, fluorescence 635/667 (AID 1087).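 Also: score merges spot fluorescence at 667nm with spot signal to noise ratio.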 As to conditions: higher = more signal.

Activity calls are given as the source filed them.

Pro-neuregulin-1, membrane-bound isoform (Homo sapiens), sequence (Q02297 whole entry, looked up, the tested form may be a part, canonical isoform): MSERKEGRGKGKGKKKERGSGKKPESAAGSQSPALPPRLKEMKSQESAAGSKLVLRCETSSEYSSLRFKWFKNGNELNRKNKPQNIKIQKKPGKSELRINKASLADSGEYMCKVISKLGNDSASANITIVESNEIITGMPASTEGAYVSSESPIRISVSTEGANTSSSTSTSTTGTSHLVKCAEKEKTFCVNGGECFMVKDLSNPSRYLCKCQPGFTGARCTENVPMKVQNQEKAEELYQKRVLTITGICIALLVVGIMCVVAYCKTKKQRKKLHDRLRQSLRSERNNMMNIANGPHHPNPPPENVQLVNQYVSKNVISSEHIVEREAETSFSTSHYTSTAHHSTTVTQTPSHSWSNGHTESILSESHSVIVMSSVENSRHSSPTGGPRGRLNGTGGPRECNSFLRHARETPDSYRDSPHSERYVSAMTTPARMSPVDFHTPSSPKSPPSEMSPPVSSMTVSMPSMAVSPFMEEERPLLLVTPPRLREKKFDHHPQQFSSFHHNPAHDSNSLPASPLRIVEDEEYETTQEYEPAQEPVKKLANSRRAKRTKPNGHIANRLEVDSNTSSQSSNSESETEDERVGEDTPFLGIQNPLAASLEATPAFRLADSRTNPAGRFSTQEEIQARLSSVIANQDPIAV
Neurogenic locus notch homolog protein 2 (Homo sapiens), sequence (Q04721 whole entry, looked up, canonical isoform): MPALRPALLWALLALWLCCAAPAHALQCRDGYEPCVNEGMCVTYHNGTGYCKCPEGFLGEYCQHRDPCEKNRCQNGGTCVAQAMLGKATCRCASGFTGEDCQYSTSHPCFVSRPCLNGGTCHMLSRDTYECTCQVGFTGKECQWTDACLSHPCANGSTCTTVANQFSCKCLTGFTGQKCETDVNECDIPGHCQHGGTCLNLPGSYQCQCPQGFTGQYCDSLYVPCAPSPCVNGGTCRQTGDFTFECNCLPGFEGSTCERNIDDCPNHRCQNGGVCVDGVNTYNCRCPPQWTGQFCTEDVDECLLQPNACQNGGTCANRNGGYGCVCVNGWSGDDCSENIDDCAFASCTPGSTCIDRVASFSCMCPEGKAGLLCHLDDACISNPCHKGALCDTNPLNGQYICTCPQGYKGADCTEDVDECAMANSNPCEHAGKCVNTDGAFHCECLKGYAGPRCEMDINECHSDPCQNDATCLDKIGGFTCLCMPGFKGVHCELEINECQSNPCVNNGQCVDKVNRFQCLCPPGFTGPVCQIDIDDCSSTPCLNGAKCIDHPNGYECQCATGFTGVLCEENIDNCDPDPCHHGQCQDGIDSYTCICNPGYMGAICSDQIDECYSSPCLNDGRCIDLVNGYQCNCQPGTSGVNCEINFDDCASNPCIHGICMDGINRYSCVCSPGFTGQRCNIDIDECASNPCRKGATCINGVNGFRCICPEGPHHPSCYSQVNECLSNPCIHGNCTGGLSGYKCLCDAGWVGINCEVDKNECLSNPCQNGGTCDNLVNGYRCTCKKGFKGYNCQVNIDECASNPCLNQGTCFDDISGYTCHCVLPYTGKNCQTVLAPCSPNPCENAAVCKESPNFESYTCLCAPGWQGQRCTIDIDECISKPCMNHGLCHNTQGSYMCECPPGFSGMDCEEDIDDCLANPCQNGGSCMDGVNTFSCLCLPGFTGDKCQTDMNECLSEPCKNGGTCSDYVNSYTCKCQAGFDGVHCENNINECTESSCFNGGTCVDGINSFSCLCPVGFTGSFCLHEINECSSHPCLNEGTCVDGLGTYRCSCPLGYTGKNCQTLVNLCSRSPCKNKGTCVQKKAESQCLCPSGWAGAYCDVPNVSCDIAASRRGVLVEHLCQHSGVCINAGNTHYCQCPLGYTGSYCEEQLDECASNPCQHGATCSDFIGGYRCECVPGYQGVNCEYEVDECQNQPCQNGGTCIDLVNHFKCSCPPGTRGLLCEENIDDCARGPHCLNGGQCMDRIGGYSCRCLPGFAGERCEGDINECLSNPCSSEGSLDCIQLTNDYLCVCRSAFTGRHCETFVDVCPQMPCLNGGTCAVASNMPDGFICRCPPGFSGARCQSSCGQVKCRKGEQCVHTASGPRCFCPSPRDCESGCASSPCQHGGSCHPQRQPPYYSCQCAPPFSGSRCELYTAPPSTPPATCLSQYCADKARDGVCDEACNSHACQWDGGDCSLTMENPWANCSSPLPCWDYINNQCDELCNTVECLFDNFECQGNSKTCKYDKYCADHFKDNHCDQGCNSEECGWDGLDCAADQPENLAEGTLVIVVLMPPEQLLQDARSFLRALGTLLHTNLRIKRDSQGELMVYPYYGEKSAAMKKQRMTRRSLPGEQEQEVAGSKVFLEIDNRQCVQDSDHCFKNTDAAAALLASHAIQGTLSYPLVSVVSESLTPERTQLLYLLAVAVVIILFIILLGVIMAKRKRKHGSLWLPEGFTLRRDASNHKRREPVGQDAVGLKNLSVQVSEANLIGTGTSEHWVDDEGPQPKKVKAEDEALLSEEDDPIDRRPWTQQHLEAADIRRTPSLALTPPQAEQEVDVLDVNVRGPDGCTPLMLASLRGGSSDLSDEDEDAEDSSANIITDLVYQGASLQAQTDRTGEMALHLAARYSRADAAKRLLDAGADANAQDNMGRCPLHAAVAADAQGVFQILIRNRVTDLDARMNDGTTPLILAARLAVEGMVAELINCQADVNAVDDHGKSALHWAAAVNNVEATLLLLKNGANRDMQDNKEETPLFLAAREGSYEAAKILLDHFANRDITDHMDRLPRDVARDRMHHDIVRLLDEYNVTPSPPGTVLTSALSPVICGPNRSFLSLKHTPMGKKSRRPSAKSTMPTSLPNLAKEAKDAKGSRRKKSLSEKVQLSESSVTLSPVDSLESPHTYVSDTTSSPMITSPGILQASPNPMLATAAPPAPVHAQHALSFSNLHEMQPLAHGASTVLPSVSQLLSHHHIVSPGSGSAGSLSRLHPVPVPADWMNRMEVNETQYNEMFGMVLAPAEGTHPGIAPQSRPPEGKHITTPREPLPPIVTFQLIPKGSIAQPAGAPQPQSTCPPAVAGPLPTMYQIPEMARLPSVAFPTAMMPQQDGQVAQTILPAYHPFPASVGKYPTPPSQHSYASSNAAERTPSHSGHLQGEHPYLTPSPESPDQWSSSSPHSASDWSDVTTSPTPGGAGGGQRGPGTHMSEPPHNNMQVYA

Turning to `CC(C)C(=C=CC[C@H](O)c1ccccc1OCCO)C[C@H](O)c1ccccn1`, the composite z-score is -0.102 in assay [1]; 1.51 in assay [2]; -0.125 in assay [3]; 0.486 in [4]; 0.695 in assay [5]; 1.66 in assay [6]. Further, the composite z-score in assay [7] was 1.36; in assay [9], 0.164; in assay [10] it was -0.201. In assay [8], the z-score was -1.68 (inactive).

In the case of `C=CCOC(=O)[C@H]1[C@@H]2C(=O)O[C@@H](c3ccccc3)[C@@H](c3ccccc3)N2[C@@H](c2ccc(OCCOC(=O)[C@@H]3C[C@@H]4C(=O)N5CCC[C@H]5C(=O)N4[C@@H]3c3ccc(O)cc3)cc2)[C@]12C(=O)Nc1ccccc12`, the composite z-score was -0.212 in assay [1]; 0.434 in assay [2]; -0.108 in assay [3]; 0.282 in assay [4]; 0.356 in assay [5]; 0.771 in [6]. In addition, the composite z-score in assay [7] was 1.28; in assay [9], 0.328; in [10], -0.249. For the same compound, the z-score in assay [8] is -0.105 (inactive).

As for `C=C[C@H](COC(C)=O)N(Cc1ccc(OC(C)=O)c(OC)c1)S(=O)(=O)c1ccc(Br)cc1`, the composite z-score is -0.0411 in [1]; 1.46 in [2]; 0.125 in assay [3]; 0.311 in assay [4]; 0.86 in [5]; 0.785 in assay [6]. Further, the composite z-score in assay [7] was 1.14; in [9], 0.413; in assay [10], -0.0024. Moreover, the z-score in assay [8] is -3.46 (inactive).

Turning to `CCOC(=O)C[C@H]1[C@H](OC(=O)c2ccccc2-c2ccccc2)[C@@H](NC(=O)c2ccc3ccccc3c2)c2cc(OCCCO)ccc2N1C(=O)c1ccc2ccccc2n1`, the composite z-score in assay [1] is -0.279; in assay [2] it was 0.353; in assay [3], -0.08; in assay [4] it was 0.443; in assay [5], 0.135; in assay [6], 0.0753. In addition, the values for the composite z-score in [7], in [9] and in assay [10] were 0.545, 0.484 and -0.0373, respectively. For the same compound, the z-score in assay [8] was 0.122 (inactive).

In the case of `Cc1ccc(S[C@]2(C(=O)NCC(C)C)CC(=O)N(Cc3ccccc3Cl)[C@@H]2c2ccc(CO)cc2)cc1`, the composite z-score in [1] was 1.27; in [2], -0.48; in assay [3], -0.151; in assay [4], -0.584; in assay [5], -1.36; in assay [6], -0.612. Also, the composite z-score was -0.232 in assay [7], -0.982 in assay [9] and -0.284 in assay [10]. The z-score in assay [8] is -2.55 (inactive).

For `COc1ccc([Si](C)(C)[C@@H]2[C@@H](CC(=O)N(CCO)Cc3ccccc3)O[C@]3(C(=O)N(C)c4ccccc43)[C@H]2C)cc1`, the composite z-score in assay [1] is 1.02; in assay [2], -0.135; in [3], -0.0336; in assay [4], 0.628; in assay [5], 0.525; in [6], 0.872. In addition, the composite z-score in [7] worked out at 1.11; in assay [9], 1.21; in assay [10], 0.411. In addition, in assay [8], the z-score is -2.19 (inactive).

Turning to `Cc1cc(C)c(C(O)C2C=CC3C(=O)N(c4ccccc4)C(=O)C3N2Nc2ccc(C#N)cc2)c(C)c1` (stereo not given), the composite z-score in assay [1] stood at 0.624; in [2], 0.36; in [3], 0.111; in [4], 0.783; in [5], 1.58; in assay [6], 1.74. For the same compound, the composite z-score in [7] came out at 1.15; in [9], 1.73; in assay [10], 0.167. Further, in assay [8], the z-score was -1.08 (inactive).

Take `COc1ccc([Si](C)(C)[C@@H]2[C@@H](CC(=O)N3CCC[C@H]3CO)O[C@]3(C(=O)N(C)c4c(Br)cc(C)cc43)[C@H]2C)cc1`: the composite z-score in assay [1] was -0.438; in assay [2], 0.264; in assay [3], -0.105; in [4] it was 0.113; in assay [5], 1.04; in [6], 0.776. The composite z-score in assay [7] is 0.9; in assay [9] it was 0.219; in [10], -0.0427. Moreover, in assay [8], the z-score was -1.53 (inactive).

For `O=C1C2C=CC(C(O)c3cccs3)N(Nc3ccccc3F)C2C(=O)N1c1ccccc1` (stereo not given), the composite z-score is -0.111 in assay [1]; 0.28 in assay [2]; -0.0951 in assay [3]; 0.711 in assay [4]; 0.92 in assay [5]; 1.07 in [6]. Moreover, the composite z-score in assay [7] is 1.17; in assay [9], 0.267; in assay [10], -0.196. Also, in [8], the z-score is 0.69 (inactive).

As to `O=C1O[C@H](c2ccccc2)[C@H](c2ccccc2)N2[C@H]1[C@@H](C(=O)NC[C@H](O)c1ccccc1)[C@]1(C(=O)Nc3ccc(C#CCCO)cc31)[C@H]2c1ccc(O)cc1`, the composite z-score in assay [1] was 0.326; in [2], -0.543; in [3] it was -0.103; in assay [4] it was -0.465; in assay [5], -0.42; in [6] it was 0.0538. The composite z-score was -0.51 in assay [7], -0.445 in assay [9] and 0.245 in [10]. Besides, the z-score in assay [8] was 0.08 (inactive).

With `COc1ccc(C#Cc2ccc3c(c2)[C@]2(C(=O)N3)[C@H](c3ccc(O)cc3)N3[C@H](c4ccccc4)[C@H](c4ccccc4)OC(=O)[C@H]3[C@@H]2C(=O)NC[C@H](O)c2ccccc2)cc1`, the composite z-score was -0.127 in assay [1]; 0.0172 in assay [2]; -0.0599 in [3]; 0.776 in assay [4]; 0.757 in assay [5]; 0.563 in [6]. Besides, the composite z-score in [7] is 1.15; in [9], 0.317; in assay [10], -0.288. For the same compound, in assay [8], the z-score was 0.72 (inactive).

With `CCCN1C(=O)[C@@]2(CCC(=O)OC(C)(C)C)N=C(c3ccc(OCCCO)cc3)O[C@H]2c2ccccc21`, the composite z-score was -0.0952 in assay [1]; 0.108 in [2]; -0.0243 in assay [3]; 0.102 in assay [4]; 0.312 in assay [5]; 0.0163 in assay [6]. Further, the composite z-score is 0.959 in [7], 0.0225 in assay [9] and -0.191 in [10]. The z-score in [8] was -1.22 (inactive).

Take `COCCOC(=O)N1C(=O)[C@@]2(c3cc(C#CCNC(N)=O)ccc31)[C@H](C(=O)N1CCc3cc(OC)c(OC)cc3C1)[C@H]1C(=O)O[C@H](c3ccccc3)[C@H](c3ccccc3)N1[C@@H]2c1ccc(OCCO)cc1`: the composite z-score in assay [1] was -0.222; in assay [2] it was 0.388; in [3], -0.0293; in assay [4], 0.392; in assay [5], 0.578; in [6], 0.0155. The composite z-score in assay [7] was 0.172; in assay [9] it was 0.536; in [10], 0.12. Further, in assay [8], the z-score is 0.363 (inactive).

In the case of `CC(C)C(=C=CC[C@H](O)c1cccc(OCCO)c1)C[C@H](O)COCc1ccccc1`, the composite z-score in [1] is -0.222; in assay [2], 0.0852; in assay [3], -0.095; in [4] it was 0.659; in assay [5], -0.139; in [6], 1.67. For the same compound, the figures for the composite z-score in assay [7], in [9] and in [10] were 1.13, -0.22 and -0.0994, respectively. The z-score in assay [8] was 0.724 (inactive).

For the compound `COCCOC(=O)N1C(=O)[C@@]2(c3ccccc31)[C@H](C(=O)Nc1nc3ccccc3s1)[C@H]1C(=O)O[C@H](c3ccccc3)[C@H](c3ccccc3)N1[C@@H]2c1ccc(OCCO)cc1`, the composite z-score in [1] was 0.001; in assay [2] it was 0.686; in [3], -0.0426; in assay [4], 0.738; in assay [5] it was 0.907; in assay [6] it was 0.897. Moreover, the composite z-score in assay [7] was 1.18; in assay [9], 0.381; in [10], -0.117. Also, in [8], the z-score is 2.77 (inactive).

Take `Cc1ccc(S[C@]2(C(=O)NCCN3CCOCC3)CC(=O)N(Cc3cc(C(F)(F)F)cc(C(F)(F)F)c3)[C@@H]2c2ccc(CO)cc2I)cc1`: the composite z-score in assay [1] is 0.428; in assay [2], -0.542; in assay [3], -0.131; in [4], -0.44; in [5] it was -0.297; in assay [6], 1.98. Moreover, the values for the composite z-score in assay [7], in [9] and in [10] were 0.0049, 0.0607 and 0.0333, respectively. For the same compound, the z-score in [8] is 0.679 (inactive).

With `Cc1ccc(S[C@]2(C(=O)O)CC(=O)N(C3Cc4ccccc4C3)[C@@H]2c2ccc(CO)cc2I)cc1`, the composite z-score was 1.43 in assay [1]; -0.269 in [2]; -0.0692 in assay [3]; 0.117 in assay [4]; -0.634 in assay [5]; 0.899 in [6]. For the same compound, the figures for the composite z-score in assay [7], in assay [9] and in assay [10] were 0.78, -0.154 and -0.0581, respectively. In addition, the z-score in assay [8] was 0.788 (inactive).

Values taken from PubChem BioAssay.
